Screens (PubChem)
Only some compounds are listed: those with a hit (about 4.1% of all), similar ones and a draw of the others.
DAX1 inh-1 = DAX1 (NR0B1) inhibitors, primary screen, cell-based, HEK293, Gal4-DAX1, luciferase luminescence. Nuclear receptor subfamily 0 group B member 1 (Homo sapiens), P51843. HEK293 Gal4-DAX1 luciferase reporter. inhibition, % at 6.75 µM. 340,000 tested, 0.99% active. AID 504766, 2011;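 active = inhibition above the mean over all tested compounds plus 3 SD, cut at about 4.2% in these data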;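 note: inhibition shows as a rise in luminescence from relieved DAX1 repression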
Target sequence (P51843 207-470 limits assumed): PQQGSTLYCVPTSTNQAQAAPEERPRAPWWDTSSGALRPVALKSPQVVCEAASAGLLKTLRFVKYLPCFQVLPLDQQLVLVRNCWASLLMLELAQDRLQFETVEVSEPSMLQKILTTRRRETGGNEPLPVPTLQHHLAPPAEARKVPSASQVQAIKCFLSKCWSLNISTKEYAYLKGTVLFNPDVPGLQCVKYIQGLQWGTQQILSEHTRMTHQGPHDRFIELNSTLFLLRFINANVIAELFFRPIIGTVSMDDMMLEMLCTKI
hgDAF-12 ag = H. glycines DAF-12 receptor agonists, primary screen, cell-based, luminescence, HEK293, GAL4 fusion, UAS-luciferase; HEK293 GAL4-hgDAF12 UAS-luciferase reporter, agonist luminescence; normalized to butyrate control; activation, % at 6.8 µM; 370,000 tested, 1.8% active;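 active = activation above a cutoff set at the mean of all screened compounds plus 3 SD, cut at about 10% in these data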
ssDAF12 agonist = S. stercoralis DAF-12 nuclear receptor activators, primary screen, cell-based, luminescence, HEK293, GRIP1 co-expression, lit1-tk-luc | HEK293 ssDAF-12/GRIP1 lit1-tk-luc reporter; % of 3 µM dafachronic acid response | activation, % at 6.8 µM | 370,000 tested, 1% active;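 active = activation above the mean over all tested compounds plus 3 SD, cut at about 0.9% in these data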
DAX1 inh-2 = DAX1 (NR0B1) inhibitors on StAR promoter, primary screen, cell-based, luminescence, SF-1 (NR5A1), full-length DAX-1. 370,000 tested, 1.1% active. inhibition, % at 6.8 µM. HEK293T StAR-luciferase reporter, SF-1/DAX-1 repression relief;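 active = inhibition above the mean over all tested compounds plus 3 SD, cut at about 3.6% in these data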;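 note: higher inhibition means more luminescence from relief of DAX-1 repression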
hcDAF-12 act = H. contortus DAF-12 nuclear receptor activators, primary screen, cell-based, luminescence, HEK293, lit1-tk-luc reporter; HEK293 hcDAF-12 lit1-tk-luc reporter; 0% DMSO, 100% Δ7-dafachronic acid; activation, % at 6.8 µM; 370,000 tested, 1.4% active; AID 652067, 2013;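 active = activation above the mean of all tested compounds plus 3 SD, cut at about 5.5% in these data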
Large screens that a line does not name were inactive.

CN(C)c1ccc(-c2nc3ccccc3n2C)cc1	DAX1 inh-2 4.0
O=C1CCc2cc(S(=O)(=O)N3CCC(C(=O)NCCC4=CCCCC4)CC3)ccc2N1	DAX1 inh-1 6.2
CCOC(=O)[C@]12CCCC3=C1N(CCC3)C(=O)[C@@H](CC(=O)N1CCCC1)C2	none (no result: DAX1 inh-1)
CC(C)C(=O)N1CC[C@H]2[C@H](CCCN2Cc2ccccc2)C1	none (no result: DAX1 inh-1)
Cc1ccc(S(=O)(=O)NC(=O)c2cc(C)n(CC(c3ccccc3)N(C)C)c2C)cc1 (stereo not given)	DAX1 inh-1 5.5
CCCCCCCc1c(O)nc(SCC(=O)O)[nH]c1=O	DAX1 inh-1 5.1
C[C@H]1C2CC(OC(=O)NCCCc3ccccc3)C(C2)[C@H]2CCCCN21 (stereo not given in full)	none (no result: DAX1 inh-1)
COc1cc(OC)c(NC(=O)c2cccc(F)c2)cc1Cl	ssDAF12 agonist 1.2
Cc1nc(-c2ccncc2)nc(NCCNc2ccc(C(F)(F)F)cn2)c1Cl	DAX1 inh-1 9.1
COc1ccc(/C(C)=N/NC(=O)Cn2nc([N+](=O)[O-])cc2C)cc1	DAX1 inh-1 4.5
COc1cccc(/C=N/NC(=S)Nc2cccc(C(=O)O)c2)c1	ssDAF12 agonist 1.6
COc1ccc(-c2ccc3c(n2)CCCN3S(=O)(=O)c2ccccc2)cc1	none (no result: DAX1 inh-1)
O=C(Nc1ccc2[nH]ccc2c1)c1cccs1	hgDAF-12 ag 11
Cc1ccc(-c2ocnc2C(=O)Nc2nc(C)cs2)cc1	DAX1 inh-1 5.4, ssDAF12 agonist 1.9
N#C/C(=N\Nc1ccccc1F)C(=N)N1CCCCC1	hgDAF-12 ag 11.1
COC(=O)c1ccc(CN2CCCC(CO)(Cc3ccc(F)cc3F)C2)cc1 (stereo not given)	ssDAF12 agonist 1.0
O=C(NCCN1CCC(Cc2ccccc2)CC1)C1CCCN(S(=O)(=O)c2ccccc2)C1 (stereo not given)	none (no result: DAX1 inh-1)
O=C1CCCC(=O)C1=C1SCCCS1	DAX1 inh-1 4.5
COc1ccc(OC)c(S(=O)(=O)N2CCC(C(=O)NCc3cccs3)CC2)c1	none (no result: DAX1 inh-1)
Cc1ccc(C(=O)N[C@H](C(=O)OCC(=O)NC2CCS(=O)(=O)C2)C(C)C)cc1 (stereo not given in full)	ssDAF12 agonist 1.5
CCOc1cccc(-c2cc(C(=O)NN)[nH]n2)c1	hgDAF-12 ag 11
O=C1NC(c2cccc3ccccc23)Nc2ccccc21 (stereo not given)	none
O=C1Nc2ccccc2/C1=C/c1cccnc1	none
Cc1cc(NC(C)c2ccccc2)n2ncc(-c3ccccc3)c2n1 (stereo not given)	DAX1 inh-1 4.7
c1ccc2cc3[nH]c(CNc4nc(N5CCOCC5)nc5c4ncn5-c4ccsc4)nc3cc2c1	none (no result: DAX1 inh-1, DAX1 inh-2)
c1ccc2c(c1)c1cccc3ccc4cccc2c4c31	none
COc1ccccc1C(=O)N/N=C(\C)c1ccc(NC(=O)Cc2ccccc2)cc1	none
Cc1cc(NC(=O)c2cc(-c3ccc(O)cc3)on2)no1	hgDAF-12 ag 10.7
COc1cc2ccccc2cc1C(=O)Nc1ccc(Cc2ccncc2)cc1	none
Cc1ccc(C(=O)/C=C/Nc2ccc3c(c2)OCO3)cc1	ssDAF12 agonist 1.6
Cn1ccnc1C1CCCCN1Cc1nc(-c2ccc(Cl)cc2)no1 (stereo not given)	hgDAF-12 ag 12
COc1ccc(-c2cc3nc[nH]c(=O)c3s2)cc1	hgDAF-12 ag 11
CCc1ccc(N(C(=O)Cn2nnc(-c3ccccc3)n2)C(C(=O)NC2CCCCC2)c2ccccn2)cc1 (stereo not given)	hcDAF-12 act 6.5
COC(=O)[C@]12C[C@H](CC(=O)NCC3CCCCC3)C(=O)N(Cc3ccc4c(c3)OCO4)C1=C[C@H](C(C)C)O[C@@H]2C1CC1	none (no result: DAX1 inh-1)
CC(C)(C)N(NC(=O)Nc1cccc(F)c1)C(=O)c1ccccc1Cl	none (no result: DAX1 inh-1)
Cc1ccc2nc(N/N=C/c3ccco3)cc(C)c2c1	hgDAF-12 ag 11
CSc1ccccc1NC(=O)COc1ccccc1C	ssDAF12 agonist 1.5
COc1ccccc1NC(=O)COC(=O)CCc1ccc(S(=O)(=O)N2CCOCC2)cc1	none
CCOC(=O)NC(=S)Nc1ccc(OC)cc1	none
O=C(C1CCN(S(=O)(=O)c2cccc3cccnc23)CC1)N1CCN(c2ccccc2)CC1	hgDAF-12 ag 12
CC(C)c1ccc(NC(=S)N2CCN(C)CC2)cc1	none
O=C1CN(C(=O)C2CCCCC2)C=CN1CCc1ccccc1Br	none (no result: DAX1 inh-1, DAX1 inh-2)
O=C(NCc1ccc(F)cc1)c1c2c(nc3ccccc13)CCN(Cc1ccccc1)C2	DAX1 inh-1 4.8
O=C1NC2(CCCCC2)C(=O)N1c1ccccc1	DAX1 inh-1 5.8
CC(=O)Nc1ccc2c(c1)nc1n2CCSC1	none
COC(=O)C(C[N+](=O)[O-])C1=C(O)CC(C)(C)CC1=O (stereo not given)	none (no result: DAX1 inh-1)
COC(=O)[C@]12C[C@H](CC(=O)NCc3cccs3)C(=O)N(Cc3ccccc3)C1=C[C@H](C(C)(C)C)O[C@@H]2C	none (no result: DAX1 inh-1)
COc1ccc2[nH]c3c(c2c1)CCN[C@]31C(=O)N(C)c2ccc(Br)cc21	ssDAF12 agonist 1.1 (no result: DAX1 inh-1)
O=C(NCc1ccccc1)c1cc(C2CCCCN2S(=O)(=O)Cc2ccccc2)on1 (stereo not given)	none (no result: DAX1 inh-1)
CNS(=O)(=O)c1cn(CC(=O)NCc2cccc(OC)c2)cc1S(=O)(=O)NC	hcDAF-12 act 5.8
COc1ccc(C2CC(c3ccc(Cl)cc3Cl)n3nc(N)nc3N2)cc1 (stereo not given)	DAX1 inh-1 5.2
CCOC(=O)[C@@]12CCCC3=C1N(CCC3)C(=O)[C@H]2CC(=O)NCCCOC	none (no result: DAX1 inh-1)
COC(=O)C(C)Oc1ccc2cc(-c3ccccc3)c(=O)oc2c1 (stereo not given)	none
O=C(Cn1nnc(-c2ccc(N3CCOCC3)cc2)n1)c1ccc(F)cc1	none (no result: DAX1 inh-1)
COc1cc(S(=O)(=O)n2cnc(C)c2)ccc1Cl	none
CCc1ccc2oc(-c3ccc(OC)cc3)cc(=Nc3cccc(C(=O)O)c3)c2c1	hgDAF-12 ag 13, hcDAF-12 act 6.5
O=C(NNC(=O)c1ccccn1)c1ccc(OC(F)F)cc1	none
Cc1ccc(N/N=C(\C#N)C(=N)N2CCOCC2)cc1	DAX1 inh-1 5.2, hgDAF-12 ag 13.0
